The record followed here is PubChem BioAssay.

The nature of assay [1]: binders of probe aFSTL3 on microarray, primary screen, stem cell growth factor project, biochemical, small-molecule microarray, fluorescence 635/667 (AID 1064).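 Note: measures binding of the biotinylated anti-FSTL3 antibody to printed compounds.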 Particulars: higher = more signal.
Assay [2] in a line: binders from COS7 lysate, DM2A8 probe, primary screen, torsin A project, cell lysate, small-molecule microarray, fluorescence 635/667 (AID 1065). As to conditions: higher = more signal, COS7 lysate expressing mutant human TOR1A.
The nature of assay [3]: binders of probe aFGF2 on microarray, primary screen, stem cell growth factor project, biochemical, small-molecule microarray, fluorescence 635/667 (AID 1067).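 Note: measures binding of biotinylated aFGF2 protein to printed compounds on slides; z-score merges feature fluorescence and signal-to-noise across triplicate slides.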 Particulars: higher = more signal.
Assay [4] can be described thus: binders of probe aFGF10 on microarray, primary screen, stem cell growth factor project, biochemical, small-molecule microarray, fluorescence 635/667 (AID 1071).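 Note: score merges 667 nm spot intensity and signal to noise from triplicate slides.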 As to conditions: higher = more signal.
The target in assay [5] is Neurogenic locus notch homolog protein 2 (Homo sapiens) (UniProt Q04721). Kind of assay: Notch2 binders on small-molecule microarrays, primary screen, biochemical, small-molecule microarray, 635 nm fluorescence, stem cell growth factors (AID 1073). As to conditions: Notch2 binding, higher = more signal.
In assay [6] the target is Pro-neuregulin-1, membrane-bound isoform (Homo sapiens) (UniProt Q02297). As to the kind of experiment: NRG1 binders on small-molecule microarrays, primary screen, psychiatric disease protein project, biochemical, small-molecule microarray, fluorescence 635/667 (AID 1075).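 Note: score combines 667 nm spot fluorescence with signal to noise.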 Particulars: NRG1 binding, 635 nm fluorescence, higher = more signal.
Assay [7] concerns Neuregulin-1 EGF-like domain. As to the kind of experiment: binders of neuregulin-1 EGF-like domain, primary screen, biochemical, small-molecule microarray, 635 nm fluorescence (AID 1081).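 Note: binding of the protein to compounds printed on small-molecule microarray slides.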 Particulars: small-molecule microarray binding, higher = more signal.
Assay [8] in a line: FRG1 promoter luciferase signal modulators, primary screen, FRG1 inhibition for FSHD, cell-based, C2C12 myotubes, firefly/Renilla luciferase, luminescence (AID 1084). Particulars: higher = more signal, called active from +8 up or from −8 down.
Assay [9] is described as follows: binders of probe aFST on microarray, primary screen, stem cell growth factor project, biochemical, small-molecule microarray, fluorescence 635/667 (AID 1086).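 Note: score merges 667 nm fluorescence with signal-to-noise of each printed compound spot.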 Particulars: higher = more signal.
Assay [10] is described as follows: binders of probe aHhip on microarray, primary screen, stem cell growth factor project, biochemical, small-molecule microarray, fluorescence 635/667 (AID 1087).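 Note: score merges spot fluorescence at 667nm with spot signal to noise ratio.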 Particulars: higher = more signal.
Assay [11] deals with PRMT1 (protein arginine N-methyltransferase 1). Kind of assay: PRMT1 binders on small-molecule microarrays, primary screen, biochemical, small-molecule microarray, 635 nm fluorescence (AID 1088).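 Note: binding of Prmt1 protein to compounds spotted on small-molecule microarray slides.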 Particulars: small-molecule microarray binding, higher = more signal.
Assay [12] can be described thus: yeast growth modulation, basal conditions, primary screen, YJM789 clinical isolate, OD600, 24 h (AID 1089).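 Note: growth of clinical yeast isolate S. cerevisiae YJM 789 seeded 1000 cells per well; test concentration not given here.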 Particulars: S. cerevisiae YJM789 growth, higher = more signal, called active from +8 up or from −8 down.
The nature of assay [13]: fission yeast growth modulation, primary screen, strain 972, OD600, 24 h, no modulator (AID 1090).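 Note: basal condition with compound alone and no growth modifier present; test concentration not given here.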 Particulars: S. pombe 972 growth, higher = more signal, called active from +8 up or from −8 down.
Assay [14] is described as follows: S. cerevisiae growth modulation with rapamycin, primary screen, strain BY4716, OD600, 96 h (AID 1091). Note: test concentration not given here. Particulars: higher = more signal, called active from +8 up or from −8 down.
For assay [15], the target named is Torsin-1A-interacting protein 2 (Homo sapiens) (UniProt Q8NFQ8). As to the kind of experiment: LULL1 binders on small-molecule microarray, primary screen, cell lysate, human LULL1 lysate, 635/667 nm fluorescence (AID 1092).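 Note: probe is lysate of COS7 cells overexpressing human LULL1; score merges per-feature 667 nm fluorescence with signal-to-noise.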 As to conditions: hLULL1 lysate binding, 635 nm fluorescence, higher = more signal.
The nature of assay [16]: E. coli growth modulation, two-sided OD650, primary screen, E. coli filamentation project, strain DRC41, 24 h (AID 1093).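 Note: MC1000 strain lacking acrAB efflux and sulA so SOS filamentation is blocked; test concentration not given here.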 As to conditions: OD650, 24 h, higher = more signal, called active from +8 up or from −8 down.
A short description of assay [17]: small-molecule microarray binders of probe aLefty2, primary screen, biochemical, biotinylated probe, 635/667 nm fluorescence (AID 1094).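 Note: score merges spot fluorescence near 667 nm with spot signal-to-noise ratio.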 Particulars: higher = more signal.
Assay [18] deals with Noggin (protein binding on small-molecule microarray). As to the kind of experiment: Noggin binders on small-molecule microarray, primary screen, biochemical, 635/667 nm fluorescence (AID 1095).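 Note: score merges 667 nm feature fluorescence with signal to noise over triplicate slides.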 As to conditions: 635 nm fluorescence, higher = more signal.
Assay [19] deals with Neurogenic locus notch homolog protein 3 (Homo sapiens) (UniProt Q9UM47). Kind of assay: NOTCH3 binders on small-molecule microarray, primary screen, biochemical, 635/667 nm fluorescence (AID 1096). Particulars: NOTCH3 binding, 635 nm fluorescence, higher = more signal.
Assay [20] is described as follows: small-molecule microarray binders of probe aEGFR, primary screen, biochemical, biotinylated probe, 635/667 nm fluorescence (AID 1097).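 Note: probe is a biotinylated anti-EGFR antibody binding compounds printed on slides; score combines fluorescence near 667 nm and signal to noise of each spot.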 Particulars: higher = more signal.

Active and inactive are the calls of the source.

Sequence of Neurogenic locus notch homolog protein 3 (Homo sapiens) (Q9UM47 whole entry, looked up): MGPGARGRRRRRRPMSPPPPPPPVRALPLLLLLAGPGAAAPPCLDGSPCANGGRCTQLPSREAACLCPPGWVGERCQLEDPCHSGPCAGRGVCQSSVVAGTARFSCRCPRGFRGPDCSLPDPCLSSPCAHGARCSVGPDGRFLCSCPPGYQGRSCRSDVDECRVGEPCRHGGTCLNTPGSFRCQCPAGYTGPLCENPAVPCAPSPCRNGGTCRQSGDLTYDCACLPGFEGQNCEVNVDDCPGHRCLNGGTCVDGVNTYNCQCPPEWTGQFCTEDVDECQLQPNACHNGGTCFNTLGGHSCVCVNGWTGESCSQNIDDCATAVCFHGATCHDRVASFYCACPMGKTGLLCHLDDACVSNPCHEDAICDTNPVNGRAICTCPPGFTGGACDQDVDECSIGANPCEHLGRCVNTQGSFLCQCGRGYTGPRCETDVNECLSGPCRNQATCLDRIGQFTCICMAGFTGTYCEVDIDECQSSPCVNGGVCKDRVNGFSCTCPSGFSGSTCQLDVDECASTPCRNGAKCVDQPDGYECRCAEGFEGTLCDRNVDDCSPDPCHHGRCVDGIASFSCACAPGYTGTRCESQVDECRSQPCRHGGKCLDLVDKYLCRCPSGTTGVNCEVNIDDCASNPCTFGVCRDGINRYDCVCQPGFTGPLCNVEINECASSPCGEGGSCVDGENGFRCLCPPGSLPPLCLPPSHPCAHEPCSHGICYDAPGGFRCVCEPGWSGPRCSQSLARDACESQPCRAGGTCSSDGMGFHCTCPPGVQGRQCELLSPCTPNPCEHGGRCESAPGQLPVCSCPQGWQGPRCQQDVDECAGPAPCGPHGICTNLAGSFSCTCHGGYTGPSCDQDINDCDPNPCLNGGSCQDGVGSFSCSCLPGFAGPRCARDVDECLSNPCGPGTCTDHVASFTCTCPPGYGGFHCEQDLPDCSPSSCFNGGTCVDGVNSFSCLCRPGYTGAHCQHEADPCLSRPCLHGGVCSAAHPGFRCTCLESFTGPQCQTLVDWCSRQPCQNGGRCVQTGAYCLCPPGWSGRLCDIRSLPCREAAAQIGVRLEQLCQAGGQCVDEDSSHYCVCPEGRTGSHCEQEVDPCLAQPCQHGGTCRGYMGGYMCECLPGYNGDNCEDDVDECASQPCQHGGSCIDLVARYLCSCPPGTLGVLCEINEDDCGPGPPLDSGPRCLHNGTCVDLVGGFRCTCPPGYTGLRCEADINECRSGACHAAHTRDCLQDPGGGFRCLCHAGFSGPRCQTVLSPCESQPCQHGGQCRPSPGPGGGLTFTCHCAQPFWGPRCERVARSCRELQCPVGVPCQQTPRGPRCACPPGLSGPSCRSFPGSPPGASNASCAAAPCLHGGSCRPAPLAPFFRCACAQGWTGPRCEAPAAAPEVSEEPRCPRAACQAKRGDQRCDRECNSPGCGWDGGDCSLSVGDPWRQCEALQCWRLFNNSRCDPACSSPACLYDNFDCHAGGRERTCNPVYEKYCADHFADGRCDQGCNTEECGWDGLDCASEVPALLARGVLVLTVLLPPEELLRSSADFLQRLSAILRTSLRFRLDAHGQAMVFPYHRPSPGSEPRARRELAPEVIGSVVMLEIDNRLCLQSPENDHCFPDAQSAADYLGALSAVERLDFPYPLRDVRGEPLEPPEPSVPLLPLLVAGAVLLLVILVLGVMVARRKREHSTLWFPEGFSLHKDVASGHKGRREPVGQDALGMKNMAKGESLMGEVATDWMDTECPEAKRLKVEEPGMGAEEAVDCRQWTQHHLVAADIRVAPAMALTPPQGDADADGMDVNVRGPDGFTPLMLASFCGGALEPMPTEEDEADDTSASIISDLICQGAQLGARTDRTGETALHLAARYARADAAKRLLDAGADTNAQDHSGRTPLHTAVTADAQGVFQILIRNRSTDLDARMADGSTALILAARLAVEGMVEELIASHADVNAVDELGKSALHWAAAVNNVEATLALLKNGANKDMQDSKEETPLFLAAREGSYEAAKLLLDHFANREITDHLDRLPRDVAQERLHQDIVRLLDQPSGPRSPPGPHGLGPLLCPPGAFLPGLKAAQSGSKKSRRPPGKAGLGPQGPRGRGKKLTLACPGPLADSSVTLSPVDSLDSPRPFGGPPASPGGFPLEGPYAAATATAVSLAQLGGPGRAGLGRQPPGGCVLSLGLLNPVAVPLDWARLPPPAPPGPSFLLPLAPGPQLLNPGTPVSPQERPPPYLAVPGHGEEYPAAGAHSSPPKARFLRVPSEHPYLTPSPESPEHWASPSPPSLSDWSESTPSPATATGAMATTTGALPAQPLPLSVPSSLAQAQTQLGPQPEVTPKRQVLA
Sequence of Neurogenic locus notch homolog protein 2 (Homo sapiens) (Q04721 whole entry, looked up, canonical isoform): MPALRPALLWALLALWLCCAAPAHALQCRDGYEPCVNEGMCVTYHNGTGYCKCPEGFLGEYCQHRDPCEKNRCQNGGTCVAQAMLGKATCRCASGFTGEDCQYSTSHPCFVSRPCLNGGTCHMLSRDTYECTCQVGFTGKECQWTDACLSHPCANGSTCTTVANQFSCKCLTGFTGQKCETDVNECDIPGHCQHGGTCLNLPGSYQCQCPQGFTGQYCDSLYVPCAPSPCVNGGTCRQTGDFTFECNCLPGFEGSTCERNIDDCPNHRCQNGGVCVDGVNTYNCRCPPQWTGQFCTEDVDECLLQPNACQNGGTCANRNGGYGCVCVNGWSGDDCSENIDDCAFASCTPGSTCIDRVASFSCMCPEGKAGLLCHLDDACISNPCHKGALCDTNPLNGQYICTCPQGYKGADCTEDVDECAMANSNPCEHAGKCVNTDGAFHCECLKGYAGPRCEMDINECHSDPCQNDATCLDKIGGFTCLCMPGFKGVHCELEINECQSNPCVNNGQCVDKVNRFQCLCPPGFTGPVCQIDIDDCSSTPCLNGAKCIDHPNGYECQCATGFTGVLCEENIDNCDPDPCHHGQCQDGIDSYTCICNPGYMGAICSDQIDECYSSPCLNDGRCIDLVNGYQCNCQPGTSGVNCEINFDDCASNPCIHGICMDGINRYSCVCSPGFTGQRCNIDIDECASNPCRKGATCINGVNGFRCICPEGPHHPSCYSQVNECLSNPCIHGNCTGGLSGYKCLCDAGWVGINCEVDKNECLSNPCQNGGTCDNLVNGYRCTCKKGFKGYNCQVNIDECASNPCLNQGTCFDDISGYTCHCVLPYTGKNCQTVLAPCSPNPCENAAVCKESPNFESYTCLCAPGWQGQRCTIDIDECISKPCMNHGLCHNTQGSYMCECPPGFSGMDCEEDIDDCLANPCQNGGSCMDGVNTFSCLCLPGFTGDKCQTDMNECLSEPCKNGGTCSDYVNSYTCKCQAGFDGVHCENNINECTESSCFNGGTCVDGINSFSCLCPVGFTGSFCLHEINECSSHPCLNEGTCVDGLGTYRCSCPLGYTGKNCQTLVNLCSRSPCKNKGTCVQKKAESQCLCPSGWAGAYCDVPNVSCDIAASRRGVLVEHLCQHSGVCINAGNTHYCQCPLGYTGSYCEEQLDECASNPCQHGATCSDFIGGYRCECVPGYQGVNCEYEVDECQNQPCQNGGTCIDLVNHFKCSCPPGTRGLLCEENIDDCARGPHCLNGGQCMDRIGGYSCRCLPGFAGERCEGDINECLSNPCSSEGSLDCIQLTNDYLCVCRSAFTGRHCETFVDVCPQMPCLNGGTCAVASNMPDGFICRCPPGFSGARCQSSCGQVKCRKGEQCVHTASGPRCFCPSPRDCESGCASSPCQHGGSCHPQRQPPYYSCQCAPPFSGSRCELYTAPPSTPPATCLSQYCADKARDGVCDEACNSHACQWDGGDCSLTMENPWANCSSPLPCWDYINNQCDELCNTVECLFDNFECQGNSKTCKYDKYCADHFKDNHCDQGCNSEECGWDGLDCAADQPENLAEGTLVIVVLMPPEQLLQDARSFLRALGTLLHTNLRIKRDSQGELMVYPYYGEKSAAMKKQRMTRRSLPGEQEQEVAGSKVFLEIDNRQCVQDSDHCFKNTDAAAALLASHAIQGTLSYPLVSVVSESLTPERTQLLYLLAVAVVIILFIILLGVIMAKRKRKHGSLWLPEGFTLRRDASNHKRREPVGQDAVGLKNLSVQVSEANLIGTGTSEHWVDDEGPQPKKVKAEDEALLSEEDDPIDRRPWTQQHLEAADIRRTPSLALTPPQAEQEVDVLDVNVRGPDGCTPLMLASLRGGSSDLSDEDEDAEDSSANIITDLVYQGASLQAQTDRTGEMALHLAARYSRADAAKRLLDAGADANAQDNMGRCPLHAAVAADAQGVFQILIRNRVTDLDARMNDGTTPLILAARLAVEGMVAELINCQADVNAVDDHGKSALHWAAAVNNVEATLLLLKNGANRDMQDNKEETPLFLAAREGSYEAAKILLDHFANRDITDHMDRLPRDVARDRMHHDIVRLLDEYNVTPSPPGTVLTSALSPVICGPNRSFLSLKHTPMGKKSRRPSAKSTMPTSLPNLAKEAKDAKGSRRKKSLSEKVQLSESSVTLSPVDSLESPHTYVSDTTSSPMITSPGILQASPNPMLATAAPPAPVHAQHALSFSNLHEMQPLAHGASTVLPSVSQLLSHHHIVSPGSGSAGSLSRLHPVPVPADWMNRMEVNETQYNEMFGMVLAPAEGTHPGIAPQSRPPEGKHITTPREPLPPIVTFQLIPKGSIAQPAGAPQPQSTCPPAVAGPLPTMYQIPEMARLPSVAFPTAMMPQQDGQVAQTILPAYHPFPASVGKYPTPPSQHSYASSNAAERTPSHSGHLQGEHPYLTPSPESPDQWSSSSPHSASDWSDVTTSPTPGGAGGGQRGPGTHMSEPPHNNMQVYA

Regarding `CCOC(=O)C[C@H]1[C@H](OC(=O)c2ccc(C(=O)c3ccccc3)cc2)[C@@H](NC(=O)c2ccccc2)c2cc(OCCCO)ccc2N1C(=O)c1ccc2ccccc2n1`, the composite z-score in assay [1] was -0.416; in [2], 0.0991; in assay [3], -0.0206; in assay [4] it was 0.234; in assay [5] it was 1.27; in [6], 0.682. Besides, the composite z-score stood at 0.417 in assay [7]; 0.314 in assay [9]; 0.107 in assay [10]; 0.81 in assay [11]; 1.54 in [15]; 0.418 in [17]. The composite z-score in assay [18] is 0.0946; in assay [19], 1.03; in [20], -0.142. In addition, the z-score is -0.266 (inactive) in assay [8]; -0.121 (inactive) in [12]; -0.429 (inactive) in assay [13]; 0.443 (inactive) in assay [14]; 0.104 (inactive) in assay [16].
`C[N+](C)(C)CCCCNC(=O)[C@H]1C[C@H]2C(=O)N3CCC[C@H]3C(=O)N2[C@H]1c1cccc(OCCO)c1`: the composite z-score is 0.397 in assay [1]; 0.442 in [2]; -0.154 in [3]; -0.194 in [4]; -0.568 in [5]; -0.235 in assay [6]. Moreover, the composite z-score in assay [7] came out at 0.807; in assay [9] it was 0.412; in assay [10], 0.0053; in assay [11], 0.0394; in assay [15], 0.889; in assay [17] it was 0.0459. Also, the composite z-score is 1.52 in assay [18], 0.0378 in assay [19] and -0.185 in [20]. Also, the z-score was 2.19 (inactive) in [8]; 0.573 (inactive) in assay [12]; -0.0177 (inactive) in [13]; -1.09 (inactive) in assay [14]; 0.51 (inactive) in [16].
For the molecule `CCc1cccc(NC(=O)O[C@H]2[C@H](OC(=O)Nc3ccccc3-c3ccccc3)[C@@H](OC(=O)Nc3ccccc3-c3ccccc3)[C@@H](OC)O[C@@H]2CO)c1`, the composite z-score was -0.283 in assay [1]; 0.79 in assay [2]; 0.14 in assay [3]; 0.806 in assay [4]; 1.6 in assay [5]; 1.88 in assay [6]. Moreover, the composite z-score is 1.27 in [7]; 1.32 in [9]; -0.104 in [10]; 1.53 in assay [11]; 3.43 in assay [15]; 0.126 in assay [17]. The composite z-score in assay [18] came to 0.666; in assay [19], 1.07; in [20] it was 0.0506. Besides, the z-score in assay [8] is 1.38 (inactive); in assay [12], 0.182 (inactive); in assay [13] it was 1.42 (inactive); in [14], -2.51 (inactive); in assay [16] it was -1.31 (inactive).
With `C=CCN1C(=O)[C@@]2(CC=C)N=C(c3ccc(OCCCO)cc3)O[C@H]2c2ccccc21`, the composite z-score in [1] was 0.529; in assay [2], 0.194; in assay [3], 0.0606; in assay [4] it was -0.0534; in assay [5], 1.38; in assay [6] it was 1.3. Besides, the composite z-score is 1.37 in assay [7]; 0.835 in assay [9]; -0.318 in assay [10]; 1.54 in assay [11]; 3.6 in [15]; 0.357 in [17]. Further, the composite z-score in assay [18] was 1.33; in assay [19], 0.874; in assay [20], 0.297. The z-score is -2.47 (inactive) in [8]; -3.69 (inactive) in assay [12]; -4.72 (inactive) in assay [13]; 0.764 (inactive) in [14]; 1.47 (inactive) in [16].
As to `C=C(COC)/C(=C/C[C@@H](OC(=O)c1ccncc1)c1ccc(CO)o1)c1cc(C(=O)OC)ccc1OC`, the composite z-score was -0.496 in assay [1]; 0.699 in assay [2]; -0.0451 in [3]; 0.833 in assay [4]; 1.38 in [5]; 0.97 in [6]. Moreover, the composite z-score is 1.26 in assay [7]; 0.458 in [9]; -0.0994 in assay [10]; 1.53 in [11]; 2 in assay [15]; -0.178 in [17]. The composite z-score in [18] is 1.68; in [19] it was 1.07; in assay [20] it was 0.0878. The z-score is -1.38 (inactive) in assay [8]; 0.102 (inactive) in assay [12]; -0.262 (inactive) in assay [13]; -0.127 (inactive) in assay [14]; 0.564 (inactive) in assay [16].
